# Measurements as given in ChEMBL document CHEMBL3433997, “St. Jude Leishmania screening dataset” (2016).
# Target: Glucose transporter (Leishmania mexicana) (UniProt O61059)
# Assay: ST_JUDE_LEISH: Cytotoxicity at 2uM final concentration against transgenic Leishmania Mexicana promastigotes LmGT2 that are glucose transport deficient and complemented with the L. Mexicana glucose transporter 2. Activity is measured by DNA content using SYBR green in vitro
# Assay type: functional
row,Structure (SMILES),inhibition [%]
1,CCOCCCn1c(=N)c(C(=O)NCc2ccc(F)cc2)cc2c(=O)n3cccc(C)c3nc21,-1.34
2,O=c1cc(NCCCNCc2ccc(C(F)(F)F)c(F)c2)[nH]c2ccccc12,-0.68
3,CC(C)NC(=O)c1cccc(-c2ccc(OCCN3CCCC3c3cc4ccccc4[nH]3)cc2)c1 (stereo not given),-1.97
4,CC(C)CSc1cc(C(=O)Nc2cc(Cl)ccc2O)ccn1,-2.72
5,CC(CN(C)C)C(=O)Nc1cccc(-c2ccc(-c3nc4ccccc4[nH]3)cc2)c1 (stereo not given),7.36
6,O=C(Nc1ccc(OC2CCN(Cc3ccc(F)cc3)CC2)c(Cl)c1)c1ccco1,3.28
7,Cc1ccc(Cn2nc(Cl)c(N3CCNCC3)cc2=O)cc1NC(=O)Nc1ccc(-c2ccccc2)cc1,6.75
8,CCc1cn(CCc2ccccc2)c2ccc(C(=O)N[C@@H](Cc3ccccc3)[C@H](O)CNC(C)(C)CCCC(C)C)cc12,-2.99
9,CCNc1cc(C(=O)N[C@@H](Cc2ccccc2)[C@H](O)CNC2(CC)CC2)cc(N2CCCCS2(=O)=O)c1,-2.45
10,COc1cc(O)c2c(=O)c(OC)c(-c3cccc(Cl)c3OC3O[C@H](CO)[C@@H](O)[C@H](O)[C@H]3O)oc2c1OC (stereo not given in full),4.54
11,CCCCN1CCN(CCCCNc2c3ccccc3nc3ccccc23)CC1,22
12,COc1ccc(Nc2ncc3c(-c4cccc(NC(=O)Cc5cccc(F)c5)c4)c[nH]c3n2)cc1OC,4.39
13,Cc1nc(N)nc(N)c1C#CC1CCCC1,2.76
14,COc1ccc(CC(C)CON2C(N)=NC(N)=NC2(C)C)cc1 (stereo not given),4.04
15,CN(C)c1ccc(-c2csc(C(=O)NCC3CCN(CCC(C)(C)C)C3)c2)cc1 (stereo not given),0.06
16,CN(C)c1ccc(-c2csc(C(=O)NC3CCN(Cc4ccc(C(C)(C)C)cc4)C3)c2)cc1 (stereo not given),5.56
17,N#Cc1ccc(-c2ccc(C(=O)NCCCCN3CCC(c4ccc5c(c4OCC(N)=O)CCCC5)CC3)nc2)cc1,2.97
18,c1ccc(-c2csc(Nc3nc4cc5c(cc4s3)OCO5)n2)nc1,-1.72
19,Cc1cc(N[C@@H](Cc2ccccc2)C(=O)NCc2cccc(F)c2)nc(NCCc2ccccc2)n1,2.48
20,Cn1c(CN2CCC(N3CCc4cc(NC(=O)c5ccco5)ccc43)C2)cc2ccccc21 (stereo not given),5.36

row,Structure (SMILES),inhibition [%]
1,O=C(c1ccc(Cl)cc1Cl)N1CCCC(C(F)(F)F)C1 (stereo not given),10.3
2,Cc1oc(-c2ccccc2)nc1CCOc1ccc(C[C@H](Nc2ccccc2C(=O)c2ccccc2)C(=O)NCc2ccccn2)cc1,4.35
3,N=C(N)c1ccc(NCc2cccc(C(=O)O)c2)cc1,3.66
4,CC[C@H](C)CNC(=O)c1ccnc(-c2ccc(CN3CCC(N4CCCC4)CC3)cc2)c1,0.35
5,CNc1ccc(CNCc2ccc(-c3ccc(-c4nc5cc(C(F)(F)F)ccc5[nH]4)cc3)cc2)cc1,9.71
6,CN1CCCC1CCNc1ncc2c(-c3ccc(NC(=O)Nc4cc(C(F)(F)F)ccc4F)c(F)c3)nn(C)c2n1 (stereo not given),-0.39
7,Cc1cccc2nc(-c3ccc(-c4cccc(CNCCCN5CCCC5=O)c4)s3)[nH]c12,2.91
8,O=c1cc(NCCCNCc2cccc(SC(F)(F)F)c2)[nH]c2ccccc12,3.15
9,CCN(CC)CCN(Cc1ccc(-c2ccc(C(F)(F)F)cc2)cc1)C(=O)Cn1c(CCc2cccc(F)c2F)cc(=O)c(C)c1C,3.62
10,Cc1cc(NCCc2ccccc2)nc(NC(=N)Nc2cccc(Cl)c2)n1,0.63
11,N=C(N)NC(=O)Nc1ccc(Cl)c(C(F)(F)F)c1,1.44
12,O=C(NC1CC1)c1ccc(Cn2c(SCc3cccc(Cl)c3)nc3ccccc3c2=O)cc1,-1.07
13,COc1cc(OC)c(OC)cc1CN1CCC2(CC1)CN(Cc1ccc(Cl)c(Cl)c1)C(=O)O2,8.16
14,COc1cc(CCOc2c(C)nc(N)nc2N)cc(OC)c1OC,-0.41
15,CC(=O)Nc1ccc(OCCCN(Cc2ccccc2OC(F)(F)F)c2ccc(C(F)(F)F)c(C#N)c2)c(Cl)c1,1.86
16,O=C(C=Cc1ccc(Cl)c(Cl)c1)NC1CCN(CCc2ccccc2)CC1,-4.41
17,COc1ccc2nccc(N3CCCN(CCNS(=O)(=O)c4ccc5c(c4)NC(=O)CS5)CC3)c2n1,-0.73
18,COC(=O)c1cccc(C#CCCOCCCCCCNC[C@H](O)c2cc(Cl)c(N)c(Cl)c2)c1,1.01
19,CCNc1cc(C)nc(Nc2ccc(NC(=O)Cc3ccc(OC)cc3)cc2)n1,4.74
20,c1cc(CNc2ncc(-c3ccsc3)c(-c3nccs3)n2)ccn1,6.45
